# Experimental data published in PubChem BioAssay (NCATS).
# Results filed as inconclusive are left out. Active and inactive are the calls of the source. Calls come from the whole dose curve; as a rule, active = well fitted inhibition curve with a large enough effect; inconclusive = small, poorly fitted or top-dose-only effect; inactive = flat fitted curve, though single readings scatter.
# System: CRL-7250
# Assay: Cytotoxic Profiling of Annotated Libraries Using Quantitative High-Throughput Screening (AID 1296008); note: nearly all actives have a fitted effect of over 60% in size
# Settings: Five cell lines viability, CellTiter-Glo ATP luminescence, 48-72 h; max response: active compounds read low
# Procedure, shortened: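 Cytotoxicity was measured as CellTiter-Glo ATP luminescence, read after 10 min at room temperature. Compound treatment of the cells lasted 48 or 72 hr at 37 degrees Celsius in a qHTS format.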
# % is set by controls: 0 for no effect and ±100 for the full control effect; potency is the fitted concentration of half-maximal effect.
Structure (SMILES),max response,outcome,Potency
O=C(NC[C@H](O)CN1CCc2ccccc2C1)c1ccnc(NC2CCC2)c1,-5.29% (inactive),–,–
COc1ccc(NC(=O)c2ccc(-c3ccc(C(=N)N)cc3C)cc2)cc1N1CCN(C)CC1,4.07% (inactive),–,–
C[C@@H]1O[C@@H](O[C@H]2[C@@H](OC(=O)[C@]34CCC(C)(C)CC3C3=CCC5[C@@]6(C)C[C@H](O)[C@H](O[C@@H]7O[C@H](CO)[C@@H](O)[C@H](O)[C@H]7O[C@@H]7OC[C@@H](O)[C@H](O)[C@H]7O)[C@@](C)(C(=O)O)C6CC[C@@]5(C)[C@]3(C)CC4)OC[C@H](O)[C@@H]2O)[C@H](O)[C@H](O)[C@H]1O[C@@H]1OC[C@@H](O)[C@H](O)[C@H]1O (some centres not stated),4.52% (inactive),–,–
CC1=C2C[C@@]3(C)C(CCC[C@@H]3C)C(O)C2OC1=O (some centres not stated),2.27% (inactive),–,–
CC#C[C@@H](CC(=O)O)c1ccc(OCc2ccc(CN3CCC4(C=Cc5ccccc54)CC3)s2)cc1,–,inactive,–
O=C(N[C@H]1CCN(C(=O)c2cc(C(F)(F)F)cc(C(F)(F)F)c2)[C@H](Cc2ccc(Cl)cc2)C1)c1ccnc2ccccc12,0.275% (inactive),–,–
Cc1[nH]c2ccccc2c1CCNC(=O)c1cccs1,-14.1% (inactive),–,–
C=C[C@](C)(O)CC[C@H]1C(C)=CC(=O)[C@H]2C(C)(C)CCC[C@]12C,-9.12% (inactive),–,–
CNC(C)C(=O)NC(C(=O)N1CCCC1C(=O)Nc1snnc1-c1ccccc1)C1CCCCC1 (configuration not stated),0.759% (inactive),–,–
C/C=C/C=C/C(=O)O[C@@H]1C=C2COC(=O)[C@]2(O)[C@@]2(C)CCCC(C)(C)[C@H]12,-1.83% (inactive),–,–
O=C(NCCCc1ccccc1)C1CCC(CNS(=O)(=O)c2cccc3nsnc23)CC1 (configuration not stated),-1.65% (inactive),–,–
C/C=C(/C=C(C)/C=C/C=C/C=C(\C)C(=O)C12OC1C(O)(CCO)NC2=O)C(=O)OC (configuration not stated),-6.59% (inactive),–,–
COc1ccc(C2(N(C)C(=O)c3ccc(NC(=O)c4ccco4)cc3)CCOCC2)cc1,-25.1% (inactive),–,–
Cn1cc(-c2ccc(F)c(C(F)(F)F)c2)nc1C1CCN(c2ncnc3[nH]ncc23)CC1,-0.425% (inactive),–,–
CN(C)CCOc1cc(NS(=O)(=O)c2c(Cl)cc(C(F)(F)F)cc2Cl)ccc1Cl,2.92% (inactive),–,–
COc1cc(O)cc(/C=C/c2cccc(O)c2)c1,0.366% (inactive),–,–

Structure (SMILES),max response,outcome,Potency
O=C(NCCCn1ccnc1)c1cc(-c2ccco2)on1,-18.4% (inactive),–,–
CCC/C=C\C=C/CCc1cc(O)c([C@@H]2O[C@H](CO)[C@@H](O)[C@H](O)[C@H]2O)c(O)c1C(=O)OC,-29.4% (inactive),–,–
CC[C@H](C)/C=C(C)/C=C/C1=CC2=C(Cl)C(=O)[C@](C)(O)[C@H](OC(C)=O)[C@H]2CO1,-9.34% (inactive),–,–
O=C(Nc1ccccc1Cl)c1cnc2ccc(C3CCNCC3)cn12,–,–,1.03 µM (active)
CC(C)(C)Sc1c(CC(C)(C)C(=O)O)n(Cc2ccc(Cl)cc2)c2ccc(OCc3ccc4ccccc4n3)cc12,-0.604% (inactive),–,–
COc1cc(NC(=O)c2cc(C3CC3)on2)c(OC)cc1Cl,-0.243% (inactive),–,–
CCOC(=O)CCNc1cc(N2CCc3ccccc3CC2)nc(-c2cccnc2)n1,–,inactive,–
CCOC(=O)C1=Cc2ccc(C(F)(F)C(F)(F)F)cc2N=C(N)C1,-15.9% (inactive),–,–
O=S(=O)(Cc1ccccc1)Nc1ccc(-c2ccc3c(cnn3-c3ccc(F)cc3)c2)c(C(F)(F)F)c1,-4.69% (inactive),–,–
O=C(Nc1ccc(N2C(=O)[C@@H]3[C@H](C2=O)[C@@H]2C=C[C@H]3C2)c(Cl)c1)c1ccccn1,-25.2% (inactive),–,–
COc1ccncc1C(=O)NC(=O)Nc1ccc(-c2ccccc2)c(C(F)(F)F)c1,–,inactive,–
CNCCC(c1cccs1)c1ccc(O)c2ccccc12 (configuration not stated),3.5% (inactive),–,–
CC1(C)CC[C@]2(C(=O)O)CC[C@]3(C)C(=CCC4[C@@]5(C)C[C@@H](O)[C@H](O)C(CO)(CO)C5CC[C@]43C)C2[C@@H]1O (some centres not stated),–,–,7.96 µM (active)
CC(C)Oc1ccc(-c2cnc3c(-c4ccnc5ccccc45)cnn3c2)cc1,0.774% (inactive),–,–
CN(C)N(C)C(=O)[C@@]1(Cc2ccccc2)CCCN(C(=O)[C@@H](Cc2c[nH]c3ccccc23)NC(=O)C(C)(C)N)C1,-26.9% (inactive),–,–
C=C(CCC1C(C)(O)CCC2C(C)(C)C(O)CCC12C)C(O)CO (configuration not stated),-26.3% (inactive),–,–
